Most compounds without a hit are left out; they make up all but 6.9% or so of the library.
Beta cell apopt: blocks beta cell apoptosis; protection from apoptosis, % (concentration not given with the values); 0.8% of 300,000 active; INS-1E cytokine-induced death, ATP luminescence, 48 h; percent of positive-control rescue, neutral wells zero;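 active means Every replicate reaches about 75%, or at least half do and their mean reaches it too, limit read from the data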;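 further: 0% = cytokine-treated negative control wells and 100% = positive control rescue; higher means more ATP so stronger rescue from cytokine killing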
SKKanGAS inh: blocks kanamycin growth of S. pyogenes SKKanGAS strain | BacTiter-Glo, 6 h | inhibition, % at 7.5 µM | 1.3% of 300,000 active | AID 1662;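 active means mean replicate score, as percent of positive control median, at least 50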;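 further: strain carries kanamycin resistance gene driven by streptokinase promoter and grows in 40 µg/ml kanamycin; loss of luminescence reflects streptokinase promoter inhibition or plain growth inhibition; 0% = median of DMSO wells and 100% = positive control at its reference dose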
CSC inhib: blocks cancer stem cells. cancer stem cell-like cells viability, luminescence. inhibition, % at 7.5 µM. 1.1% of 300,000 active. AID 2717; in the data active means inhibition above about 75%; tested in HMLE shEcad cells
NR3A LBD binder: NR3A (human) ligand-binding domain modulation; NR3A LBD differential scanning fluorimetry, Tm shift; 0% = protein alone, 100% = glycine-bound protein; Tm shift relative to glycine control, % at 25 µM; 2.5% of 340,000 active; AID 1259313;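 active means melting temperature shift of at least 10% of the positive control shift, at one fixed dose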
Mdm2 MdmX PPI: human Mdm2/MdmX binding inhibition; O15151+Q00987; 3% of 330,000 active; AID 485346; SaOS-2 split-luciferase Mdm2/MdmX complementation, luminescence; inhibition, % at 8 µM;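 active means inhibition of at least 50% at 8 µM in the primary screen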
MPTP block: inhibitors of mitochondrial permeability transition pore; 1.4% of 360,000 active; inhibition, % at 10 µM; AID 602449; isolated mouse mitochondria, Ca2+ swelling absorbance, 30 min;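 active means inhibition of 50% or more, scaled per plate between neutral and stimulator controls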;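 further: 0% = DMSO wells given calcium and 100% = 1 mM EGTA wells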
* hit, by the source's call.

What do the screens show for `Cc1csc(SCC(=O)Nc2sc3c(c2C#N)CCC3)n1`?
Beta cell apopt: -1; SKKanGAS inh: 29; NR3A LBD binder: -3; Mdm2 MdmX PPI: -21; MPTP block: 3

Results for COc1cc(NC(=O)c2cccc(Cl)c2)ccc1NC(=O)c1cccs1 ?
Beta cell apopt: -3; NR3A LBD binder: 30*; Mdm2 MdmX PPI: -27; MPTP block: -1

How did CCc1cc(-c2n[nH]c(C)c2-c2ccccc2Cl)c(O)cc1OC do in these assays?
Beta cell apopt: 13; SKKanGAS inh: inconclusive; CSC inhib: 103*; NR3A LBD binder: 13*; Mdm2 MdmX PPI: 10; MPTP block: 1

Results for CCN(c1ccccc1C)S(=O)(=O)c1cc2c3c(c1)CCC(=O)N3CCC2 ?
Beta cell apopt: -2; SKKanGAS inh: -4; CSC inhib: -17; NR3A LBD binder: 5; Mdm2 MdmX PPI: 27; MPTP block: -2

Results for CCSc1nnc(NC(=O)c2nc(-c3ccccc3)n(-c3ccccc3)n2)s1 ?
Beta cell apopt: 5; SKKanGAS inh: 63*; NR3A LBD binder: 0; Mdm2 MdmX PPI: -12; MPTP block: -4

Results for CCOc1ccc(OCCSc2nc3ccccc3o2)cc1 ?
Beta cell apopt: 0; SKKanGAS inh: 6; CSC inhib: -20; NR3A LBD binder: 21*; Mdm2 MdmX PPI: -2; MPTP block: 1

What do the screens show for `CCOC(=O)Cc1nn(Cc2nc(-c3ccc(C#N)cc3)cs2)c(=O)c2ccccc12`?
SKKanGAS inh: -2; CSC inhib: 6; NR3A LBD binder: 1; Mdm2 MdmX PPI: 23; MPTP block: 8

How did CCC(CCC(=O)NNC(=O)Cc1ccc([N+](=O)[O-])cc1)C(=O)O (configuration not stated) do in these assays?
Beta cell apopt: -4; SKKanGAS inh: 8; NR3A LBD binder: 0; Mdm2 MdmX PPI: 11; MPTP block: 0

What do the screens show for `COc1ccc(-c2c(-c3cc(OC)cc(OC)c3)sc3ccc(OC)cc23)cc1`?
Beta cell apopt: -1; CSC inhib: 20; NR3A LBD binder: 13*; Mdm2 MdmX PPI: 2; MPTP block: 5

Results for CN(CC(=O)Nc1cccc(F)c1)C(=O)c1cn(-c2ccccc2)nc1-c1ccc(F)cc1 ?
Beta cell apopt: 2; CSC inhib: 69; NR3A LBD binder: 35*; Mdm2 MdmX PPI: 28; MPTP block: 0

How did CCc1cc(C(=O)N(Cc2ccccc2)c2c(N)n(CCOC)c(=O)[nH]c2=O)sc1C do in these assays?
SKKanGAS inh: -4; CSC inhib: -3; NR3A LBD binder: -3; Mdm2 MdmX PPI: 5; MPTP block: 1

How did c1ccc2c(c1)OCC(c1nnc3sc(-c4ccc5c(c4)OCO5)nn13)O2 (configuration not stated) do in these assays?
Beta cell apopt: -3; SKKanGAS inh: -9; CSC inhib: 8; NR3A LBD binder: -2; Mdm2 MdmX PPI: -11; MPTP block: -1

What do the screens show for `COc1ccccc1Oc1ccc(NC(=O)c2ccc(Cl)cc2)cc1`?
Beta cell apopt: 11; SKKanGAS inh: 1; CSC inhib: -18; NR3A LBD binder: -7; Mdm2 MdmX PPI: 17; MPTP block: 6

What do the screens show for `COc1ccc(-n2ncc(C(C)NS(=O)(=O)c3cc(F)ccc3C)c2C)cc1` (configuration not stated)?
Beta cell apopt: 5; SKKanGAS inh: 3; CSC inhib: 0; NR3A LBD binder: 4; Mdm2 MdmX PPI: 4; MPTP block: 0

Results for Fc1ccccc1N=C1NN=C(c2ccccc2)CS1 ?
Beta cell apopt: 97*; SKKanGAS inh: 67*; CSC inhib: 47; NR3A LBD binder: 13*; Mdm2 MdmX PPI: -174; MPTP block: 0

How did Cc1c(C(=O)N2CCc3ccccc32)oc2ccccc12 do in these assays?
Beta cell apopt: 9; SKKanGAS inh: 2; CSC inhib: 17; NR3A LBD binder: 14*; MPTP block: 0

What do the screens show for `COc1ccc(-c2nc(-c3ccccc3)nc(N3CCN(C)CC3)c2C#N)cc1`?
SKKanGAS inh: 13; CSC inhib: 46; NR3A LBD binder: -2; Mdm2 MdmX PPI: 47; MPTP block: -3

Results for CCc1ccccc1NC(=O)N1CCc2ccccc21 ?
Beta cell apopt: -1; SKKanGAS inh: -2; CSC inhib: -3; NR3A LBD binder: 0; Mdm2 MdmX PPI: -11; MPTP block: 3

Results for CC(=O)c1cccc(NC(=O)CSc2ccc(-c3ccccn3)nn2)c1 ?
Beta cell apopt: 3; SKKanGAS inh: -1; CSC inhib: 3; NR3A LBD binder: -1; Mdm2 MdmX PPI: 37; MPTP block: 1

Results for COC(=O)C[C@H]1c2cc(F)cc(F)c2S(=O)(=O)N1C1CCN(Cc2ccccc2)CC1 ?
Beta cell apopt: 2; SKKanGAS inh: -2; CSC inhib: 6; NR3A LBD binder: 2; Mdm2 MdmX PPI: 1; MPTP block: -1

How did Cc1ccc(-c2nnc(SCC(=O)NC3CCCC3)n2N)cc1 do in these assays?
Beta cell apopt: 5; CSC inhib: -9; NR3A LBD binder: 0; Mdm2 MdmX PPI: 15; MPTP block: -1

How did CC1CC(CCC(=O)NC(=S)Nc2ccc(Cl)cn2)C(=O)O1 (configuration not stated) do in these assays?
Beta cell apopt: 0; SKKanGAS inh: 1; NR3A LBD binder: 16*; Mdm2 MdmX PPI: -26; MPTP block: 2

Results for CCCCc1nc(N2CCN(C(=O)c3ccco3)CC2)c(C#N)c2c1CCCC2 ?
Beta cell apopt: 18; SKKanGAS inh: 97*; CSC inhib: 119*; NR3A LBD binder: -4; Mdm2 MdmX PPI: 37; MPTP block: -2

What do the screens show for `Cc1ccc(F)cc1NC(=O)N1CCN(c2ccnc3cc(Cl)ccc23)CC1`?
Beta cell apopt: 2; SKKanGAS inh: 2; CSC inhib: 0; NR3A LBD binder: -3; Mdm2 MdmX PPI: 32; MPTP block: 33

What do the screens show for `C=CCOc1ccc(/C=C/C(=O)OCC(=O)N2CCN(S(=O)(=O)c3ccc(C)cc3C)CC2)cc1`?
NR3A LBD binder: 19*; MPTP block: 0

Results for COC(=O)c1c(N)n(CCCN2CCOCC2)c2nc3ccccc3nc12 ?
Beta cell apopt: -10; SKKanGAS inh: -5; CSC inhib: -3; NR3A LBD binder: 0; Mdm2 MdmX PPI: -12; MPTP block: 0

Results for COc1ccc(N=C2SC(CC(=O)Nc3ccccc3)C(=O)N2Cc2ccccn2)cc1 (configuration not stated) ?
Beta cell apopt: -3; SKKanGAS inh: 2; CSC inhib: -5; NR3A LBD binder: -6; Mdm2 MdmX PPI: 5; MPTP block: -2

Results for COc1ccc(C(=O)/C=C/C(=O)N(Cc2ccccc2)C(C(=O)NC2CCCCC2)c2ccncc2)c(O)c1 (configuration not stated) ?
Beta cell apopt: 11; SKKanGAS inh: -3; CSC inhib: 0; NR3A LBD binder: 17*; Mdm2 MdmX PPI: 22; MPTP block: 1

Results for O=C(N/N=C/c1c[nH]c2ccc(Br)cc12)c1ccccn1 ?
Beta cell apopt: 5; SKKanGAS inh: -7; CSC inhib: -12; NR3A LBD binder: 10*; Mdm2 MdmX PPI: 18; MPTP block: -4

How did Cc1ccc(C)c(NC(=O)CN2C(=O)COc3ccc(S(=O)(=O)N4CCCC4)cc32)c1 do in these assays?
Beta cell apopt: -3; SKKanGAS inh: -1; CSC inhib: -5; NR3A LBD binder: 10*; Mdm2 MdmX PPI: 24; MPTP block: -2
